# Shown are actives, neighbours in structure and some others; about 2.8% of the full set was active somewhere.
# CF NFkB block = inhibitors of PAF-induced NF-kB signaling, primary screen, cell-based, GFP fluorescence, uHTS | KKLEB NF-kB-GFP reporter, GFP fluorescence overnight | inhibition, % at 5 µM | 0.86% of 360,000 active;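 active means at least 50% inhibition at 5 µM, scaled per plate between neutral and stimulator controls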;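 further: PAF is a Pseudomonas aeruginosa culture filtrate used as stimulus; plate controls were PAF-stimulated DMSO wells for no effect and unstimulated DMSO wells for full effect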
# KKLEB tox = cytotoxicity in KKLEB CF airway cells, primary screen, cytotoxicity control for CF NF-kB inhibitor project, cell-based, uHTS, fluorescence assay plates | KKLEB CF airway cells viability, ATPlite luminescence, overnight; stronger effect = lower value; cells stimulated with P. aeruginosa culture filtrate | activity change (cytotoxicity), % at 5 µM | 0.36% of 360,000 active | AID 602141, 2011;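 active means corrected activity change at or below -50% at 5 µM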
# TRPM1 prom inh = inhibitors of MITF-dependent TRPM1 promoter reporter, primary screen, cell-based, SK-MEL-5, single point, luciferase; SK-MEL-5 TRPM1 promoter luciferase, 24 h; inhibition, % at 12.5 µM; 0.83% of 330,000 active; AID 488899, 2010;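 active means mean inhibition across replicates of 60% or more, whatever share of single replicates reaches that level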
# Peg3 prom inh = Peg3 promoter-driven luciferase inhibitors, primary screen, cell-based, HeLa, luciferase luminescence; HeLa PEG-Prom luciferase reporter, overnight; AID 588405, 2011; inhibition, % at 20 µM; 1.7% of 360,000 active;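 active means inhibition of at least 50% at 20 µM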
# HIF-2a inh = HIF-2a reporter inhibitors, primary screen, luminescence, 786-0 RCC cells. 786-0 RCC cells HIF-2a reporter, luciferase luminescence, overnight. inhibition, % at 18.8 µM. 0.72% of 360,000 active;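 active means inhibition of the luminescence signal of 40% or more relative to plate controls, in a single-dose primary screen at 18.75 µM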
# Shn3 inh set2 = reduction of Shn3 3'UTR firefly luciferase signal, primary screen, Schnurri-3 inhibitor project, cell-based, Clone20 osteoblasts, set 2; Clone20 osteoblast Shn3 3'UTR firefly luciferase, 24 h; inhibition, % at 12.5 µM; 0.52% of 360,000 active;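 active means mean inhibition of at least 75% with every replicate also reaching 75%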;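 further: 0% = median of neutral control wells and 100% = pilot-screen positive control compound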
# Mdm2 MdmX conf = retested Mdm2-MdmX interaction blockers, confirmation, cell-based, luminescence, single concentration, set 2 | SaOS-2 split-luciferase Mdm2/MdmX complementation | 99% of 740 active | shares compounds with HIF-2a inh | inhibition, % at 8 µM | AID 504601, 2011;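 active means mean inhibition of the luminescence signal across two replicates at or above 26 percent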
# HIF-2a conf = HIF-2a reporter inhibitor retest, confirmation, luminescence, 786-0 RCC cells | shares compounds with HIF-2a inh | HIF-2a luciferase reporter luminescence, overnight | inhibition, % at 18.8 µM | 56% of 1,800 active | AID 651580, 2012;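 active means mean inhibition across four replicates of at least 40 percent at the single tested concentration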
# HIF-1a counter = HIF-1a luciferase reporter signal reduction – MiaPaCa-2 cells, single concentration, counter-screen for HIF-2a inhibitor project, confirmation; shares compounds with HIF-2a inh; MiaPaCa-2 HIF-1a luciferase reporter, desferoxamine, overnight; inhibition, % at 18.8 µM; 72% of 1,800 active; AID 651589, 2012;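 active means mean inhibition of the reporter signal across four replicates at the single tested dose of 50% or more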
# Starred values were filed as active, the others as inactive; ? = inconclusive; . = no result given.
SMILES,CF NFkB block,KKLEB tox,TRPM1 prom inh,Peg3 prom inh,HIF-2a inh,Shn3 inh set2,HIF-2a conf,HIF-1a counter,others
Cc1cc(NC(=O)c2c(C)noc2C)no1,-5.4,15.9,1.9,8.0,11.9,-10.7,.,.,
O=C(N/N=C/c1cccnc1)c1ccccc1Cl,-13.5,-4.5,-17.4,-103.0,-118.8,-38.7,.,.,
CC(=O)c1c(C)n(-c2ccc(Br)cc2)c2ccc(O)cc12,44.8,10.1,-3.1,11.9,27.9,5.9,.,.,
COc1ccc(/C=C/C(O)=C2/C(=O)N(C)C3(C)CC2c2ccccc2O3)cc1 (stereo not drawn),6.9,-6.5,19.8,29.3,54.5*,-29.8,-4.5,53.5*,
COc1ccc(/C(C)=N/NC(=O)CNC(=O)C(c2ccccc2)c2ccccc2)c(OC)c1,-19.1,10.0,-10.4,-7.4,3.1,4.9,.,.,
Cc1ccc(N=c2c([N+](=O)[O-])nn(-c3ccc4c(c3)OCCO4)n2O)cc1F,-15.1,8.4,33.7,33.2,70.2*,47.7,83.6*,94.4*,
Cc1ccc(Oc2ccc(OCC(=O)Nc3ccncc3)cc2)cc1,-4.3,-6.5,.,8.9,55.0*,?,77.0*,50.4*,
COc1ccccc1NC(=O)COC(=O)C1=NN(c2ccccc2)C(=O)CC1,24.1,-0.5,4.4,1.5,2.7,-14.5,.,.,
COc1ccc(OCC2CCNCC2)cc1,21.5,-3.9,-5.8,-33.9,-35.4,-6.7,.,.,
C/C(=N\NC(=O)c1cccnc1)c1ccc(OC2OCCOC2Oc2ccc(/C(C)=N/NC(=O)c3cccnc3)cc2)cc1 (stereo not drawn),-26.4,9.4,-1.4,17.6,7.6,14.1,.,.,
CCN(CC)c1ccc(/C=N/NC(=O)c2cccc(S(=O)(=O)N3CCOCC3)c2)c(O)c1,4.5,-17.3,82.3*,37.8,9.9,89.2*,.,.,Mdm2 MdmX conf=91.2*
COc1ccc(OC)c2sc(N(CCCN(C)C)C(=O)CCS(=O)(=O)c3ccccc3)nc12,85.8*,-29.9,21.3,108.8*,45.0*,18.7,37.2,59.9*,
S=c1[nH]nc(-c2ccccc2)n1/N=C/c1ccc(-c2ccccc2Cl)o1,6.7,18.8,5.5,12.4,0.0,13.2,.,.,Mdm2 MdmX conf=100.2*
O=C(Nc1ccc(Cl)cc1)c1cc2c(cc1O)[nH]c1ccccc12,66.6*,-63.2*,2.8,53.6*,-74.5,-20.8,.,.,Mdm2 MdmX conf=102.2*
Cc1nn2c(-c3ccc(Cl)cc3Cl)nnc2s1,0.6,9.5,1.2,4.8,6.3,-14.7,.,.,
NS(=O)(=O)c1ccc(N/N=C/c2cn(-c3ccccc3)nc2-c2cccs2)cc1,-15.0,6.6,-57.4,-102.3,-215.9,-0.6,.,.,
O=C(Nc1ccc(N2CCCC2)c(Cl)c1)c1ccco1,-26.2,2.0,-41.4,-146.6,-193.7,-13.5,.,.,
OC[C@@H]1[C@@H](c2ccc(Cl)cc2)C(c2ccccc2)=NN1c1ccccc1,22.5,-5.6,6.5,19.0,11.1,-6.7,.,.,
Cc1nc(N2CCN(Cc3ccc4c(c3)OCO4)CC2)c2cc(-c3ccccc3)sc2n1,-39.4,12.4,11.3,-7.5,-102.7,21.8,.,.,
O=C(O)c1ccccc1NC(=O)C(Cc1ccccc1)N1C(=O)c2ccccc2C1=O (stereo not drawn),-6.8,4.4,9.8,9.7,42.2*,-20.7,3.4,-10.3,
Cc1ccc(Cl)cc1NC(=O)c1cc2ccccc2cc1O,50.9*,-54.8*,72.0*,2.3,-142.8,73.3,.,.,Mdm2 MdmX conf=100.7*
CCOc1ccc(-n2cnc3scc(-c4ccc(OC)c(OC)c4)c3c2=O)cc1,12.7,0.1,13.0,17.4,41.0*,-15.6,15.5,25.6,
CC(C)(C)c1ccc(C(=O)NCCOc2ccccc2F)cc1,12.9,-0.6,25.6,67.3*,41.5*,23.6,61.0*,72.8*,
COc1cc(/C=C/c2cc(C(F)(F)F)[nH]c(=O)n2)cc(OC)c1OC,-2.2,24.5,23.5,24.6,40.0*,-10.8,26.4,-3.1,
Cc1ccc(C)c(-n2nnnc2Sc2nnnn2-c2ccccc2)c1,92.0*,-68.3*,21.4,95.8*,29.2,1.7,.,.,Mdm2 MdmX conf=103.2*
SMILES,CF NFkB block,KKLEB tox,TRPM1 prom inh,Peg3 prom inh,HIF-2a inh,Shn3 inh set2,HIF-2a conf,HIF-1a counter,others
O=C(Nc1cccc(Cl)c1)c1cc(N=Nc2ccc([N+](=O)[O-])cc2Cl)ccc1O,76.2*,-32.3,41.5,79.0*,-83.9,1.9,.,.,Mdm2 MdmX conf=95.5*
O=C(Nc1ccccc1-c1nc2ccccc2[nH]1)c1ccc(N2C(=O)CCC2=O)cc1,19.2,-25.8,9.4,21.7,44.8*,8.8,-22.5,9.9,
O=C(CN(c1cccc(C(F)(F)F)c1)S(=O)(=O)c1ccc(Cl)c([N+](=O)[O-])c1)NCc1ccc(F)cc1,8.7,1.4,44.0,88.5*,81.7*,-12.7,39.6,104.5*,
CC(=O)OCCCNc1cc(SCc2ccco2)c2nonc2c1[N+](=O)[O-],1.3,1.7,6.3,46.3,-1.4,2.4,.,.,
O=[N+]([O-])c1nn(-c2ccc3c(c2)OCCO3)n(O)c1=Nc1ccccc1,-17.5,28.5,85.5*,75.6*,82.2*,66.2,89.6*,100.1*,Mdm2 MdmX conf=95.5*
CC(=O)NCC(=O)NC1CC(C)(C)Cc2c1cnn2-c1ccccc1 (stereo not drawn),0.9,5.1,8.6,12.0,15.3,3.6,.,.,
COc1cc(C(=O)OCC(=O)N2CCOCC2)c([N+](=O)[O-])cc1OC,-0.6,8.7,1.3,21.9,7.9,-5.2,.,.,
CCOc1ccc(CCNC(=O)C(CCC(N)=O)NC(=O)OCc2ccccc2)cc1OCC (stereo not drawn),1.2,9.3,10.5,10.8,13.8,12.4,.,.,
O=C(Nc1ccc(NC(=S)NC(=O)c2ccco2)cc1)c1ccc(Br)cc1,23.1,-15.2,.,11.7,57.0*,13.8,63.9*,11.6,
Cc1nn(-c2ccccc2)c(N2CCCC2)c1/C=N/NC(=O)c1cc2ccccc2cc1O,16.6,-10.8,-1.3,31.5,9.8,-10.4,.,.,
